Tgondii IFNg: T. gondii growth inhibition with IFN-gamma, primary screen, cell-based | Toxoplasma gondii growth in IFN-gamma-treated host cells; stronger effect = lower value | activity change, negative = inhibition, % (test concentration not listed) | hit rate 3.8% among 69,000 | AID 1259416, 2018; in the data active = activity change below about -70%, passing the limit was not always enough;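 also: host cells are HeLa cells infected with Toxoplasma gondii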
* marks the source's active call; other numbers are inactive results; i = inactive. The full list was thinned out, with hits kept by preference.

SMILES | Tgondii IFNg
CCOc1ccc2nc(N3CCCC(N(C)CCCN4CCOCC4)CC3)nc(C)c2c1 (stereo not given) | -10
CN(Cc1cccnc1)C1CCN(C(=O)c2cnccn2)C(C(=O)O)C1 (stereo not given) | 8
COc1cccc2c1OCC(CN1CCCC1c1c(C)noc1C)=C2 (stereo not given) | -1
Cc1ccc(NC(=O)Cn2ncc3c(N4CCN(c5ccccc5)CC4)ncnc32)cc1C | 17
O=C(NCCc1c[nH]c2ccccc12)c1cccnc1 | 40
COc1ccc(CC(=O)N2CCc3c([nH]c4ccccc34)C2c2ccc(SC)cc2)cc1 (stereo not given) | 299
C[C@H](CO)N1C[C@H](C)[C@H](CN(C)Cc2ccc(F)cc2)Oc2cc(C#CC(C)(C)O)ccc2S1(=O)=O | 275
CCOC(=O)c1c(NC(=S)NC(=O)c2ccccc2)sc(C)c1C | -73*
CN(C)CC#Cc1ccc([C@@H]2[C@H](C#N)N[C@@H]2CO)cc1 | 12
Cc1nc(-c2ccc(Cl)cc2)sc1CCNC(=O)c1ccccc1F | -34
CC(C)n1cnc2c(-c3cccnc3)nc(C3CCN(Cc4ccccn4)CC3)cc21 | -35
CCOC(=O)c1[nH]c(C)c(CN2CC3CCCN3C[C@H]2C)c1C (stereo not given in full) | 23
COCc1cn(C2CCN(C(=O)C3CCCCCC3)CC2)nn1 | -13
CCN(CC)c1ncnc2c1cnn2CC(=O)NCc1cccnc1 | -26
CCC(CO)N(Cc1ccco1)C(=O)c1cn(C)c2ccc(C)cc2c1=O (stereo not given) | 68
Cc1ccc(-c2nc(Cn3ccn4nc(-c5cccs5)cc4c3=O)c(C)o2)cc1 | 104
CC(=O)Oc1cc2c(c(C)c1OC(C)=O)CC=C1[C@@]2(C)CC[C@@]2(C)C3C[C@](C)(C(=O)O)CC[C@]3(C)CC[C@]12C (stereo not given in full) | -81*
Cc1oc(-c2ccc(NC(=O)c3ccc(F)c(Cl)c3)cc2)nc1Cn1cccn1 | -69
COCCN(CC1CC1)C(=O)c1cc(NC(C)=O)ccc1Cl | -6
Cn1ccnc1CN1CCC2(CCC(=O)N2Cc2cccc(F)c2)CC1 | 11
C/C=C/c1ccc([C@@H]2[C@H](CO)N3CCCCN(S(=O)(=O)c4ccc(OC)cc4)C[C@@H]23)cc1 | 0
CC(=O)c1cccc(NC(=O)Nc2nc(SCc3ccc(F)cc3)ns2)c1 | -107*
O=C(c1ccc2c(c1)OCO2)N1CCc2c([nH]c3ccccc23)C1c1ccc(Cl)cc1 (stereo not given) | -83*
Cn1cc(CC(=O)N2CCCC3(CC2)CNC(=O)O3)c2ccccc21 (stereo not given) | 4
CN(c1cncc(C(=O)NCCC2=CCCCC2)c1)S(=O)(=O)c1ccccc1 | 13
SMILES | Tgondii IFNg
CN1CCN(S(=O)(=O)c2cc(C(=O)O)cc(-c3ccc4[nH]ccc4c3)c2)CC1 | 11
CCC(C#CCN1CCCCC1)(CC)OC(C)=O | -49
O=C(Cc1ccc2c(c1)OCO2)N1CCC(c2nc(-c3ccsc3)cc(=O)[nH]2)CC1 | -80*
COc1ccc(C(=O)c2ccc(C)cc2)c(O)c1 | 98
CO[C@H]1CN(C)C(=O)c2cc(NC(=O)Nc3c(C)noc3C)ccc2OC[C@H](C)NC[C@@H]1C | 66
COc1ncnc(N)c1OC | 16
COc1ccccc1CNC(=O)c1ccc(-c2nc(CN3CCN(c4ccccc4)CC3)c(C)o2)cc1 | -109*
Cc1ccc(CNC(=O)c2nnn(Cc3nc(-c4ccc(C)cc4)oc3C)c2C)cc1 | -94*
c1ccc(-n2cc(CN3CCN(c4ncnc5ccccc45)CC3)cn2)cc1 | -53
O=C(OCc1ccc(Cl)cc1Cl)c1ccc2ccccc2n1 | 45
CCN1c2cc(C)ccc2-n2cccc2C12CCN(S(=O)(=O)c1cccc(Cl)c1)CC2 | -84*
CCOc1ccccc1C(=O)NCCc1csc(-c2cccc(F)c2)n1 | -91*
Cc1cc(C(=O)N[C@H](CO)CC(C)C)c(NC(=O)C(C)(C)C)s1 | -2
Cc1cc(C(=O)N2CCC3(CC2)CC(OCC2CC2)CO3)sc1C (stereo not given) | 2
C[C@H](CCC(=O)O)[C@H]1CC[C@H]2[C@@H]3[C@@H](O)C[C@@H]4C[C@H](O)CC[C@]4(C)[C@H]3CC[C@]12C | 11
COc1ccc(CN2CCn3cc(CNC(=O)C4CCC4)nc3C2)cc1 | -3
C[C@@H]1CN([C@@H](C)CO)S(=O)(=O)c2ccc(-c3ccc(F)cc3)cc2O[C@H]1CN(C)Cc1ccccc1C(=O)O | -15
CC(C)CNC(=O)c1nc(-c2ccc(Cl)cc2)n2c1CCCCC2 | -100*
Cc1cccc(NC(=O)c2c(O)c3cccnc3n(-c3cccc(F)c3)c2=O)c1 | -34
O=c1[nH]c(=O)n([C@H]2CC(O)[C@@H](CO)O2)cc1C(F)(F)F (stereo not given in full) | -50
C[C@@H]1CCCCO[C@H](CN(C)Cc2ccncc2)[C@@H](C)CN([C@H](C)CO)C(=O)c2cc(NS(=O)(=O)c3ccc(Cl)cc3)ccc2O1 | -23
Cc1oc(-c2cccc(Cl)c2)nc1CN1CCCC(C(=O)NC2CCCCCC2)C1 (stereo not given) | -56
Cc1cccc(-c2nc(C)c(CCNC(=O)C(=O)Nc3ccc(C)c(Cl)c3)s2)c1 | 86
CC(C)(C)c1ccc(/C=C/C(=O)Nc2ccc3c(c2)OCCO3)cc1 | -73*
COCCN1C(=O)CCc2cc(NS(=O)(=O)c3ccc(C(F)(F)F)cc3)ccc21 | 1
SMILES | Tgondii IFNg
COc1cccc2c(=O)c3ccccc3oc12 | 39
Cc1cc(C)n(Cc2nc(-c3ccc(NC(=O)c4cc(F)cc(F)c4)cc3)oc2C)n1 | -32
O=C(CC1N=C2c3ccccc3N=C(SCc3ccccc3F)N2C1=O)NCc1ccco1 (stereo not given) | 13
CCCS(=O)(=O)c1ccc2nc(NC(=O)OC)[nH]c2c1 | -47
CSc1ccc(C2c3[nH]c4ccccc4c3CCN2C(=O)c2ccncc2)cc1 (stereo not given) | 309
CC(=O)N1[C@H](CN2CCCC2)C[C@H]2CN(C(=O)c3ccco3)CC[C@H]21 | -4
O=C(O)CCCCC1SCC2NC(=O)NC21 (stereo not given) | 5
COc1ccc(OC)c(CNC(=O)c2nc(Nc3cccc(C)c3)c3ccccc3n2)c1 | -74*
CC1CCN(c2ncnc3c2cnn3CC(=O)NCc2cccnc2)CC1 | 167
COc1ccc(CCC(=O)N2CCC3(CC2)Nc2ccccc2-n2cccc23)cc1 | -115*
Cc1noc(C)c1NC(=O)Nc1ccc2c(c1)C(=O)N([C@H](C)CO)C[C@H](C)[C@@H](CN(C)S(=O)(=O)c1cccs1)OCCCC[C@H](C)O2 | 185
Cc1ccsc1CN1C[C@@H](C(=O)N2CCCO2)C[C@@H]2OCC[C@@H]21 | 3
Cc1ccccc1-c1ccc([C@@H]2[C@@H](CO)N3CCCCN(S(=O)(=O)Cc4ccccc4)C[C@H]23)cc1 | -60

Screening results deposited in PubChem BioAssay by Broad Institute.
